In PubChem BioAssay AID485353 (National Center for Advancing Translational Sciences (NCATS), 2010) one finds Potency and activity, positive = growth rescue data, which are given here for 95 compounds.

The whole screen tested about 330,000 compounds, of which about 610 (0.18%) were called active. About 2% were inconclusive and are not listed. The entries come from a sample that favours actives as a whole. A call without a number means that no potency is given here. A number with no mark means an inactive call. Calls come from the whole dose curve.
Potency is the fitted concentration of half-maximal effect.

This assay in a line: qHTS of Yeast-based Assay for SARS-CoV PLP. Note: nearly all actives have a fitted effect of over 55% in size. The settings on record: S. cerevisiae expressing SARS-CoV PLpro; Potency: growth rescue; series mostly up to 32.9 µM.
On to `CCN1C(=O)[C@@H]2[C@@H](c3ccc(-c4ccccc4)cc3)N3CCCC[C@@]3(C(=O)OC)[C@@H]2C1=O`, for which the Potency entry is “inactive”.
For the compound `CCOCCCNC(=O)C(NC(=O)c1ccc(=O)[nH]c1)c1ccc(Cl)cc1` (stereo not given), the Potency entry is “inactive”.
Turning to `Cc1cc(C)c[n+](-c2nc3ccccc3nc2[N-]S(=O)(=O)c2cccs2)c1`, the Potency was 11.2 µM (active).
Same read-out and setting: with `COC(=O)[C@]1(C)CCC[C@@]2(C)C3CC[C@]4(OC(C)=O)C[C@@]3(CCC21)CC4=NO` (stereo not given in full) the entry was “inactive”; with `CC(C#N)OC(=O)c1cccnc1SCC(=O)Nc1ccc2c(c1)OCO2` (stereo not given), “inactive”.
On the same count and under the same terms, with `CCCCNS(=O)(=O)CCNCc1ccccc1OC` the entry was “inactive”; with `Cc1cc(C)c2nc3nc(C)cc(C)c3c(N)c2c1`, “inactive”; with `Cc1ccc(NC(=O)COc2ccc(-n3ccnc3)cc2)cc1Cl`, “inactive”.
Consider `O.O.O.O=S(=O)([O-])OC[C@H]1O[C@@H](O[C@]2(COS(=O)(=O)[O-])O[C@H](OS(=O)(=O)[O-])[C@@H](OS(=O)(=O)[O-])[C@@H]2OS(=O)(=O)[O-])[C@H](OS(=O)(=O)[O-])[C@@H](OS(=O)(=O)[O-])[C@@H]1OS(=O)(=O)[O-].[Al]`, for which the Potency result is “inactive”.
Take `O=C(OCC1O[C@@H](OC(=O)c2cc(O)c(O)c(O)c2)[C@@H](OC(=O)c2cc(O)c(O)c(O)c2)[C@@H](OC(=O)c2cc(O)c(O)c(O)c2)[C@@H]1OC(=O)c1cc(O)c(O)c(O)c1)c1cc(O)c(O)c(O)c1` (stereo not given in full): the Potency is 5.62 µM (active).
With `Cc1cc(C(=O)N/N=C/c2cc([N+](=O)[O-])cc(C)c2O)n[nH]1`, the Potency is 4.47 µM (active).
Take `COc1ccc(NC(=O)Cn2cc(C(=O)c3ccncc3)c(=O)c3cc(C)ccc32)cc1Cl`: the Potency entry was “inactive”.
As for `O=C(c1ccco1)N1CCN(CC(=O)N(C2CCCCC2)C2CCS(=O)(=O)C2)CC1` (stereo not given), the Potency entry is “inactive”.
Consider `S=c1[nH]c(-c2cccs2)cn1-c1ccccc1`, for which the Potency was 11.2 µM (active).
On the same count and under the same terms, the result for `CCCCn1c(N)c(N(CC(C)C)C(=O)c2cnc(C)cn2)c(=O)[nH]c1=O` reads “inactive”; that for `S=c1[nH]nc(-c2cccs2)n1/N=C/c1cn(-c2ccccc2)nc1-c1ccc(Cl)cc1`, “inactive”; that for `CN(c1ccc2nc3ccccc3c(=O)n2n1)C1CCCCC1`, “inactive”.
The same measure, in the same setting: the result for `CC1CN(C(=S)Nc2ccccc2F)CC(C)O1` (stereo not given) reads “inactive”; that for `CCOC(=O)c1sc(/N=C/C2=C(O)CC(C)(C)CC2=O)c(C(=O)OCC)c1C`, “inactive”.
`COc1cccc(C(CC(=O)NCCN2CCOCC2)NS(=O)(=O)c2ccc(C)cc2)c1OC` (stereo not given): the Potency entry is “inactive”.
Take `Nc1nonc1-n1nnc(C(=O)N/N=C/c2c[nH]c3ccccc23)c1-c1ccccc1`: the Potency entry is “inactive”.
As for `CCN(CC)c1ccc(/C=N/NC(=O)c2cnccn2)c(O)c1`, the Potency entry is “inactive”.
On to `O=C(CC1CCCCC1)NCc1ccco1`, for which the Potency entry was “inactive”.
As for `C/C(=N\NC(=O)c1cccc([N+](=O)[O-])c1)c1cccnc1`, the Potency result was “inactive”.
On the same count and under the same terms, with `Cc1cc(OC(=O)c2ccccc2Cl)ccc1N1C(=O)CCC1=O` the entry was “inactive”.
Turning to `CC1(C)C2CCC1(CS(=O)(=O)NCCc1c[nH]c3ccccc13)C(=O)C2` (stereo not given), the Potency result is “inactive”.
Consider `Cc1nc(-c2ccc(Cl)cc2)sc1C(=O)CBr`, for which the Potency entry is “inactive”.
On the same count and under the same terms, with `COc1cccc(NC(=O)c2ccccc2N(Cc2ccccc2)S(C)(=O)=O)c1` the entry was “inactive”; with `CCCN(CC1COc2ccccc2O1)C(=S)Nc1ccc(C)cc1` (stereo not given), “inactive”.
Consider `COc1ccc(N(C(=O)CNC(=O)c2ccco2)C(C(=O)NCC2CCCO2)c2ccccc2)cc1Cl` (stereo not given), for which the Potency result was “inactive”.
With `CC(C)c1c(C(=O)N/N=C/c2ccccc2C(=O)O)nnn1-c1nonc1N`, the Potency is 5.01 µM (active).
For the compound `CC1(C(=O)OCC(=O)Nc2ncc(Cl)cc2Cl)CC1(Cl)Cl` (stereo not given), the Potency entry was “inactive”.
The same measure, in the same setting: with `CCc1cccc2c3c([nH]c12)C(CC)(CC(=O)O)OCC3` (stereo not given) the figure was 20 µM (active); with `COc1cc(N2CCCC2)c(OC)cc1/C=C(/C#N)c1cccc(Br)c1`, “inactive”.
In the case of `O=C(NN1C(=O)C2CCCCC2C1=O)c1ccco1` (stereo not given), the Potency entry is “inactive”.
As for `CC(C)CCNC(=O)C1CCCN(S(=O)(=O)c2ccc(F)cc2)C1` (stereo not given), the Potency entry is “inactive”.
For the compound `CC(C)CNC(=O)C1CCCN(S(=O)(=O)c2ccc(-n3cnnn3)cc2)C1` (stereo not given), the Potency entry is “inactive”.
Turning to `N#Cc1ccc(C2=CC(=O)C[C@H](c3ccc(Cl)cc3)C2)cc1`, the Potency entry was “inactive”.
Turning to `CCN(C(=O)c1ccc(Br)cc1)c1ccccc1`, the Potency result was “inactive”.
In the case of `CC(C)CC(=O)c1c[nH]c(C(=O)NCc2ccccc2)c1`, the Potency entry is “inactive”.
`COC(=O)c1ccc(/C=N/OCC(=O)Nc2cc(F)ccc2F)cc1`: the Potency entry was “inactive”.
As to `CN1CCN(C2=NCCO2)CC1`, the Potency result was “inactive”.
With `CCOC(=O)N1CCN(C(=O)COC(=O)c2cccc(S(C)(=O)=O)c2)CC1`, the Potency result is “inactive”.
On the same count and under the same terms, with `COC(=O)CCC(=O)N1CCCC(CO)(Cc2ccccc2)C1` (stereo not given) the entry was “inactive”; with `Cc1ccc(N=C2NC(=O)/C(=C/C=C/c3ccco3)S2)cc1C`, “inactive”; with `O=C(CNC(=O)C12CC3CC(CC(C3)C1)C2)OCC(=O)N1CCCCC1`, “inactive”.
Regarding `O=C(N/N=C/c1cc([N+](=O)[O-])ccc1O)/C(=C\c1cccs1)NC(=O)c1ccccc1`, the Potency was 3.98 µM (active).
With `CN(C(=O)COC(=O)CCCc1c[nH]c2ccccc12)c1c(N)n(Cc2ccccc2)c(=O)[nH]c1=O`, the activity, positive = growth rescue was 2.28% [at 6.58 µM].
For `COc1ccc(NC(=O)Nc2ccc3c(c2)C(=O)N([C@H](C)CO)C[C@H](C)[C@@H](CN(C)C(=O)Nc2ccc4c(c2)OCO4)O3)cc1`, the Potency result was “inactive”.
With `O=C(CSc1ncnc2c1cnn2CCc1ccccc1)Nc1ccc(F)cc1`, the Potency entry was “inactive”.
For the compound `COc1ccccc1N1CCN(C(CNC(=O)Oc2ccccc2)c2cccnc2)CC1` (stereo not given), the Potency entry is “inactive”.
On to `COc1cc(C(=O)N/C(=C\c2cn(C)c3ccccc23)C(=O)N2CCOCC2)cc(OC)c1OC`, for which the Potency result is “inactive”.
As to `Cc1ccc(/C=N/NC(=O)C2=NNC(c3ccccc3)(c3ccccc3)C2)c(O)c1`, the Potency was 3.55 µM (active).
The same measure, in the same setting: with `CC(=N\NC(=O)c1cc(Br)ccc1O)/C(=N/O)C(=O)Nc1ccccc1` the entry was “inactive”; with `Cc1ccc(S(=O)(=O)N2[C@@H](c3cccc(Cl)c3)C(C(=O)O)=CC[C@H]2c2ccc(Cl)c(Cl)c2)cc1`, “inactive”.
Turning to `Cc1ccc(N2C(=O)S/C(=C/c3cn(C)c4ccccc34)C2=O)cc1`, the Potency entry was “inactive”.
Same read-out and setting: with `Cc1cc2c(cc1S(=O)(=O)CCC(=O)NCc1ccccc1)OCC(=O)N2` the entry was “inactive”.
`COc1ccc(NC(=O)C2CCC(CNS(=O)(=O)c3csc(C(N)=O)c3)CC2)cc1OC` (stereo not given): the Potency result was “inactive”.
Take `CC(C)Cc1nnc(NC(=O)CCC(=O)Nc2ccc3cn[nH]c3c2)s1`: the Potency entry is “inactive”.
For the compound `Cc1cc(C)nc(N/N=C/c2c(CO)cnc(C)c2O)n1`, the Potency entry is “inactive”.
On the same count and under the same terms, with `C=CCn1c(SCC(=O)NC)nnc1C12CC3CC(CC(C3)C1)C2` the entry was “inactive”; with `O=C(CSc1cccc2cccnc12)N/N=C/c1cccnc1`, “inactive”; with `Fc1ccc(CNCc2ccc(Br)cc2)cc1`, “inactive”.
Take `Nc1nonc1-n1nnc(C(=O)N/N=C\c2ccncc2)c1CN1CCCCC1`: the Potency entry is “inactive”.
In the case of `S=C(NCC1COc2ccccc2O1)Nc1ccc(Br)cc1` (stereo not given), the Potency entry was “inactive”.
On the same count and under the same terms, the result for `Cc1ccc(S(=O)(=O)n2cccc2CO)cc1` reads “inactive”; that for `Cn1c(SCC(=O)NC2CCCCC2)nnc1-c1ccc(N)cc1`, “inactive”; that for `COc1ccc(N(CCC#N)S(=O)(=O)c2ccc(Cl)cc2)cc1`, “inactive”.
For `COc1ccc(C(C(=O)NC(C)(C)C)N(Cc2ccc(F)cc2)C(=O)CCC(=O)Nc2cc(C)on2)cc1` (stereo not given), the Potency entry is “inactive”.
For `CC(C)c1c(C(=O)N/N=C/c2ccc(-c3ccccc3)cc2)nnn1-c1nonc1N`, the Potency entry is “inactive”.
Consider `CC(C)C(C)NC(=O)COc1nc2ccccc2nc1N(C)C1CCCCC1` (stereo not given), for which the Potency result is “inactive”.
Turning to `CN(Cc1ccc2nsnc2c1)Cc1nc(Cc2cccc(F)c2)no1`, the Potency entry is “inactive”.
For the compound `O=C(Nc1ccc(S(=O)(=O)N2CCCCC2)cc1)C1CC(=O)N(c2ccc(F)cc2)C1` (stereo not given), the Potency result is “inactive”.
Consider `C=CCNC(=O)/C(=C\c1cccc([N+](=O)[O-])c1)NC(=O)c1ccccc1`, for which the Potency entry was “inactive”.
As to `CCOC(=O)c1nn(-c2ccccc2F)c2nc(Nc3ccccc3)cc(=O)n12`, the Potency entry is “inactive”.
As for `CCOC(=O)c1c(N)c(C#N)nn1-c1ccccc1C(=O)OC`, the Potency entry was “inactive”.
For the compound `O=C(Cn1cnc2c(nnn2-c2ccccc2)c1=O)N1CCC(Cc2ccccc2)CC1`, the Potency entry was “inactive”.
As to `Cc1ccc(S(=O)Cc2ccc(C(=O)N3CCN(C4CCCCC4)CC3)o2)cc1` (stereo not given), the Potency entry was “inactive”.
For `O=C(CN1C(=O)/C(=C/c2ccccc2F)Sc2ccccc21)NCc1cccnc1`, the Potency result was “inactive”.
On the same count and under the same terms, with `Cn1c(=O)c2c(SCC(=O)N3CCOCC3)nc(C3CC3)nc2n(C)c1=O` the entry was “inactive”; with `Cc1ccc2occ(/C=N/NC(=O)c3ccccc3C)c(=O)c2c1`, “inactive”.
The same measure, in the same setting: with `O=C(CCc1nnc(CCCCc2ccccc2)o1)NC(c1cccnc1)C(F)(F)F` (stereo not given) the entry was “inactive”.
Consider `Cc1ccccc1Cn1nc(C)c(NC(=O)C(F)(F)F)c1C`, for which the Potency entry was “inactive”.
Consider `CC1CCCCC1NC(=O)/C(C#N)=C/C=C/c1ccccc1[N+](=O)[O-]` (stereo not given), for which the Potency entry is “inactive”.
Take `O=C(NN1C(=O)C2C3C=CC(C3)C2C1=O)c1ccco1` (stereo not given): the Potency result was “inactive”.
Still for that read-out and setting: the result for `CC1CCC(NC(=O)CN(C)S(=O)(=O)c2ccc3c(c2)c(=O)n(C)c(=O)n3C)CC1` (stereo not given) reads “inactive”; that for `O=C(Nc1ccc(C(=O)O)cc1)/C(=C/c1ccc([N+](=O)[O-])cc1)NC(=O)c1ccccc1`, “inactive”; that for `CCc1cccc2c(C#N)cn(CC(=O)N3CCOCC3)c12`, “inactive”.
For `CCc1cccc(NC(=O)COC(=O)c2cc(=O)c3ccccc3o2)c1`, the Potency entry is “inactive”.
For the compound `Cc1ccc(SCc2c(C(=O)N/N=C/C3CC=CCC3)nnn2-c2nonc2N)cc1` (stereo not given), the Potency result was “inactive”.
On to `CCc1ccccc1NC(=O)CN(C)S(=O)(=O)c1ccc2c(c1)c(=O)n(C)c(=O)n2C`, for which the Potency result was “inactive”.
`COc1cccc(CNC(=O)CN(C)S(=O)(=O)c2ccc3c(c2)c(=O)n(C)c(=O)n3C)c1`: the Potency was 3.55 µM (active).
Take `COc1ccc(Cl)cc1NC(=O)CCS(=O)(=O)c1cc2c(cc1C)NC(=O)CO2`: the Potency result was “inactive”.
On to `CC(=O)Nc1cccc2c1[n+]([O-])c(C)c(C)[n+]2[O-]`, for which the Potency entry is “inactive”.
As for `CC1CC(C)CN(C/C=C/c2ccccc2[N+](=O)[O-])C1` (stereo not given), the Potency entry is “inactive”.
